# From PubChem BioAssay AID743480 (Broad Institute, 2014)
# This is one part of the list. Unmarked numbers belong to inactive results.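 The calls were made as follows: active = compounds whose fitted half-maximal signal-loss concentration is at most twice their highest valid dose; inconclusive = flat curve with 30 to 70% signal loss, or poor fit; inactive = the rest.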
# Assay: cytotoxicity in HepG2 cells, dose response, cytotoxicity control, cell-based, CellTiter-Glo luminescence, cherry-pick, set 4 (AID 743480)
# Details: HepG2 viability, ATP luminescence, 72 h; series mostly up to 26 µM; activity change, negative = cytotoxicity: at the top concentration
row,SMILES,"activity change, negative = cytotoxicity [unspecified]"
1,COc1ccc(Cn2c(-c3ccc(Cl)cc3)c[n+]3ccccc23)cc1,9.96
2,CC[C@H]1OC(=O)[C@H](C)[C@@H](O[C@H]2C[C@@](C)(OC)[C@@H](O)[C@H](C)O2)[C@H](C)[C@@H](O[C@@H]2O[C@H](C)C[C@H](N(C)C)[C@H]2O)[C@](C)(O)C[C@@H](C)[C@@H]2N[C@@H](COCCOC)O[C@H]([C@H]2C)[C@]1(C)O,23.7
3,C=CCNC(=O)c1ccccc1NC(=O)c1ccc(Cl)c(S(=O)(=O)Nc2cccc(C)c2C)c1,13
